# Shown are actives, neighbours in structure and some others; about 6% of the full set was active somewhere.
# ERK AVP block – inhibitors of vasopressin-stimulated ERK signaling pathway | AID 995 | Potency, µM (series often up to 57.5 µM), most hits filed as inhibitors | 0.99% of 72,000 active | HEK293-V1b, vasopressin-stimulated pERK AlphaScreen; also: nearly all actives have a fitted effect of over 55% in size
#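 qHTS, compounds titrated on V1b-expressing HEK293 cells. Preincubation 30 min at 37C, vasopressin 25 nM for 5 min, lysis 10 min, bead incubation 5 hr at room temperature.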
# CRE Fsk mod – modulators of forskolin-stimulated CRE signaling in CHO cells. CHO CRE-bla reporter (cAMP response element driving beta-lactamase), forskolin EC10, beta-lactamase ratio. Potency, µM (doses to about 38.2 µM), most hits filed as activators. 2.5% of 71,000 active. AID 662; active = well fitted activation curve with a large enough effect in the signal ratio, with a control signal flat, not every such curve was filed as active; inconclusive = small, poorly fitted or top-dose-only effect, or effect the other way, or a change in a side signal; the % refers to the signal ratio
#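 Titrated compounds plus EC10 NKH 477 on CHO CRE-bla cells, 3 h, 37 °C. CCF4, 2 h RT. Ratio 460/530 nm → AC50.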
# TSHR ag – agonists of human thyroid stimulating hormone receptor; P16473; HEK293-CNG-TSHR cells (CNG channel as cAMP sensor), membrane potential dye, cAMP; Potency, µM (titrated, usually from 57.1 µM), usual class: activators; 0.48% of 73,000 active; active = well fitted activation curve with a large enough effect in the main read-out, with a control signal flat, not every such curve was filed as active; inconclusive = small, poorly fitted or top-dose-only effect, or a change in a side signal; inactive = no such curve, though single readings can be large or run the other way; reference of the percent scale not stated here;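 also: the control signal comes from parental cells without the receptor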
# Target sequence (P16473 whole entry, looked up): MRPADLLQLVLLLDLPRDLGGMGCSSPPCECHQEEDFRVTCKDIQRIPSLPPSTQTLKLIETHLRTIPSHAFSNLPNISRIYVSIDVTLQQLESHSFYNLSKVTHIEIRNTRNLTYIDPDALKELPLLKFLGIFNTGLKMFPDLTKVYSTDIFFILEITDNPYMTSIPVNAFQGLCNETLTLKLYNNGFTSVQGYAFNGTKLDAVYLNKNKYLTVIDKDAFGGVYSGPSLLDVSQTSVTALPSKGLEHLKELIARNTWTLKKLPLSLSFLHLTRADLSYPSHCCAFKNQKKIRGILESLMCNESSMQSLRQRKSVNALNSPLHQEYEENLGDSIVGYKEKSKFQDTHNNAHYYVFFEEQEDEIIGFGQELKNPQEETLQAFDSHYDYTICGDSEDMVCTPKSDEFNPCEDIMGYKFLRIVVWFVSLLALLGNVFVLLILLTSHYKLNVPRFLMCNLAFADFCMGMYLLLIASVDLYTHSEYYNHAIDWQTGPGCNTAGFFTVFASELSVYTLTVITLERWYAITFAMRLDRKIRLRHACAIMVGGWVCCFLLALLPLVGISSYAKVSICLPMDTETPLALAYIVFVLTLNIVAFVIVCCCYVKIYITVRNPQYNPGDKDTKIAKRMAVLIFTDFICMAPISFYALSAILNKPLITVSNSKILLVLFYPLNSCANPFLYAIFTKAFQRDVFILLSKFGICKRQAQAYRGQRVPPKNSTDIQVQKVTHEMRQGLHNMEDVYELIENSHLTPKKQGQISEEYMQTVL
#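 HEK 293 cells stably expressing TSHR and a cAMP-gated CNG channel; parental CNG-only cells as counterscreen. Cells preloaded 60 min with membrane potential dye plus 100 uM RO 20-1724, then compound 30 min; fluorescence read at 590 nm.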
# HEK293 cAMP ctrl – raises cAMP in parental HEK293 cells, TSHR agonist counter-screen; parental HEK293 CNG cAMP sensor, membrane potential fluorescence; Potency, µM (doses to about 57.1 µM), hits mostly activators; 2.5% of 73,000 active; AID 938; also: nearly all actives have a fitted effect of over 55% in size
#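 Parental HEK 293 cells stably expressing a cAMP-gated CNG channel were loaded with membrane potential dye containing 100 uM RO 20-1724 for 60 min. Compound added for 30 min; depolarization read as fluorescence intensity at 590 nm.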
# Numbers stand for hits; n = inactive; u = inconclusive; x = no result given; ! = not active in a repeat; [ ] = dose if it differs, or a comment. Unless noted, calls follow the shape of the dose curve; as a rule, active = well fitted curve in the direction sought with a large enough effect; inconclusive = small, poorly fitted or top-dose-only effect, or another doubt; inactive = no such curve, though single readings can be large; an effect the other way counts as inactive or inconclusive.
SMILES,ERK AVP block,CRE Fsk mod,TSHR ag,HEK293 cAMP ctrl
CCCC1(c2ccccc2)NC(=O)N(CC(=O)c2[nH]c(C)c(C(=O)OCC)c2C)C1=O (centres undefined),n,10µM,u,n
COc1ccc(N2CCn3c2nc2c3c(=O)n(CCc3ccccc3)c(=O)n2C)c(OC)c1,n,n,n,n
Cc1ccccc1NC(=O)CSc1nc(Nc2ccccc2)nc(N2CCOCC2)n1,n,n,u,u
CCOCC(=O)Nc1cc(C(=O)OC)ccc1C(=O)OC,n,n,n,n
COc1ccccc1OCC(=O)Nc1cccc(-c2nc3ccccc3o2)c1,n,n,u,25µM
Cc1cc(N2CCN(C(c3ccccc3)c3ccc(Cl)cc3)CC2)n2ncnc2n1 (centres undefined),u,u,25µM,n
Cc1cc(C(=O)COc2ccc(-c3nnco3)cc2)c(C)n1Cc1ccccc1,n,n,u,13µM
O=c1c(O)c(-c2ccc(O)c(O)c2)oc2c(OC[C@H]3O[C@@H](O)[C@@H](O)[C@H](O)[C@@H]3O)c(O)cc(O)c12,x,n,n,n
Cc1noc(C)c1-c1nc(NCc2cccnc2)c2ccccc2n1,n,13µM,x,n
Cc1ccc2nc(NCc3ccco3)c(C=NCc3ccco3)c(=O)n2c1,n,10µM,n,n
COc1ccc(OC)c(Nc2cc(C)nc3ccccc23)c1,n,n,u,u
Cn1c(=O)c(C(=O)COC(=O)c2cc(C(F)(F)F)nc3c(C(F)(F)F)cccc23)c(N)n(Cc2ccccc2)c1=O,n,x,x,x
COc1ccc(NC(=O)c2ccc(-c3ccc(-c4noc(C)n4)cc3C)cc2)cc1N1CCN(C)CC1,13µM!,n,u,u
CC(=O)Oc1ccc2occ(C(=O)c3cccs3)c2c1,n,n,u,25µM
Cn1c(=O)c(-c2cccs2)nc2cncnc21,n,10µM,n,n
COc1cc2c(cc1OC)-c1cc(NC3CCCCC3)nc(=O)n1CC2,u,2µM,x,n
CC(=O)c1ccc(Nc2nc(C)nc3c2oc2ccccc23)cc1,n,2µM,n,n
FC(F)(F)c1cc(-c2ccco2)nc(-n2nc(C(F)(F)F)cc2C2CC2)n1,n,u,u,u
COC(=O)Cc1c(C)c2cc(Cl)c(OC(=O)c3ccco3)cc2oc1=O,13µM,u,n,n
CNc1oc(-c2cccc3ccccc23)nc1C#N,n,u,x,n
COc1ccc2c(c1)[n+]([O-])c(/C(C)=N/NC(N)=S)c(C)[n+]2[O-],n[11.5 µM],u,n[11.4 µM],n[11.4 µM]
COc1ccc(-c2nc3cnc(N4CCNCC4)nc3n(CCC#N)c2=O)cc1,n,u,u,u
CCCN1Cc2cccc(C(=O)Nc3cc(OC)cc(OC)c3)c2C1=O,n,6.31µM,u,u
CNCCCC12CCC(c3ccccc31)c1ccccc12,n,n,u,40µM!
Cc1cc(C)cc(C(=O)N(C)[C@H](Cc2ccc(-c3ccccc3)cc2)C(=O)N[C@@H](Cc2c[nH]c3ccccc23)C(=O)O)c1,n,u,n,n
SMILES,ERK AVP block,CRE Fsk mod,TSHR ag,HEK293 cAMP ctrl
CN(C)C(=O)c1ccc(-c2cc(NCc3ccccc3)ncn2)cc1,n,u,n,n
COc1ccc(-n2c(C)cc(C(=O)CSc3nnc(-c4ccoc4C)n3C)c2C)cc1,n,n,u,32µM
O=c1c2ccccc2nc(-c2ccccc2)n1CCN1CCOCC1,n,n,u,u
COC(=O)[C@@]1(Cc2ccccc2)[C@H]2c3cc(C(=O)N(C)C)n(Cc4ccc(OC)c(OC)c4)c3C[C@H]2CN1C(=O)c1ccccc1,n,u,u,u
Cc1ccc(OCC(=O)Nc2ccc(-c3nc4ncccc4o3)cc2)c(C)c1,n,n,16µM,n
CCCCOCCOCCOCc1cc2c(cc1CCC)OCO2,n,n,u,31.6µM
COC(=O)[C@@]1(Cc2ccc(OC)cc2)[C@H]2c3cc(C(=O)N(C)C)n(Cc4ccc(C(F)(F)F)nc4)c3C[C@H]2CN1C(=O)c1ccccc1,n,n,u,6.3µM
COc1ccc(-c2nc(C#N)c(NCc3ccc(C)cc3)o2)cc1OC,u,5µM,n,n
CN(C)Cc1ccccc1-c1nccc(N(C)Cc2ccco2)n1,n,n,u,32µM
O=c1c(-c2cccs2)nc2cncnc2n1-c1ccccc1,n,u,u,25µM
COCCn1c(SCc2ccc(C(=O)OC)o2)nc2ccccc2c1=O,u,13µM,u,u
CCOC(=O)c1ccccc1NC(=O)CSc1nc2ccccc2n1CC(=O)N1CCCC1,n,2µM,n,n
C=CCOC(=O)c1[nH]c2c(c1C)C(=O)CC(c1ccco1)C2 (centres undefined),u,0.501µM,u,u

# High-throughput results from PubChem BioAssay.
